Hits are enriched below; roughly 0.91% of the tested compounds scored in any of these assays.
RECQ1 inh: qHTS Assay for Inhibitors of RecQ-Like Dna Helicase 1 (RECQ1) | AID 2549, 2010 | hit rate 0.54% among 240,000 | Potency, µM (highest dose often 57.3 µM), for inactives: top-dose activity, negative = inhibition, actives largely listed as inhibitors | RECQ1 DNA unwinding, red fluorescence kinetic read | ATP-dependent DNA helicase Q1 (Homo sapiens), P46063;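 note: plate controls were vehicle for no effect and no enzyme for full effect; nearly all actives have a fitted effect of over 30% in size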
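50 nM RECQ1T1 preincubated 15 min with compound in Tris pH 8.0 buffer with MgCl2, DTT, Tween-20 and 2.5 ug/ml poly(dI-dC); started with 200 nM TAMRA/BHQ-2 forked duplex and 2 mM ATP. Unwinding read as fluorescence (525/598 nm), two reads 2 h apart.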
TR SRC2 fluor cs: Total Fluorescence Counterscreen for Inhibitors of the Interaction of Thyroid Hormone Receptor and Steroid Receptor Coregulator 2 | Potency, µM (top dose mostly 106 µM), without a hit: at the highest dose fluorescence change, negative = quenching | TRb/SRC2 Texas Red total fluorescence interference | AID 1479, 2009 | hit rate 0.29% among 280,000; active = well fitted curve in either direction with a large enough effect; inconclusive = small, poorly fitted or top-dose-only effect
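Human TRβ ligand-binding domain (0.6 uM) and Texas Red SRC2 peptide (20 nM) in Tris buffer with 1 uM T3 and 5% DMSO were incubated with pinned compound for 5 hr at ambient temperature. Total fluorescence was computed as S + 2P (555/632 nm).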
WRN inhibitor: qHTS for Inhibitors of WRN Helicase | Bifunctional 3'-5' exonuclease/ATP-dependent helicase WRN (Homo sapiens), Q14191 | WRN helicase unwinding, fluorescent forked duplex, kinetic | Potency, µM (series often up to 114 µM), for the others: at the top dose activity change, negative = inhibition, hits mostly inhibitors | hit rate 0.46% among 360,000; note: nearly all actives have a fitted effect of over 55% in size
Target sequence (Q14191 whole entry, looked up): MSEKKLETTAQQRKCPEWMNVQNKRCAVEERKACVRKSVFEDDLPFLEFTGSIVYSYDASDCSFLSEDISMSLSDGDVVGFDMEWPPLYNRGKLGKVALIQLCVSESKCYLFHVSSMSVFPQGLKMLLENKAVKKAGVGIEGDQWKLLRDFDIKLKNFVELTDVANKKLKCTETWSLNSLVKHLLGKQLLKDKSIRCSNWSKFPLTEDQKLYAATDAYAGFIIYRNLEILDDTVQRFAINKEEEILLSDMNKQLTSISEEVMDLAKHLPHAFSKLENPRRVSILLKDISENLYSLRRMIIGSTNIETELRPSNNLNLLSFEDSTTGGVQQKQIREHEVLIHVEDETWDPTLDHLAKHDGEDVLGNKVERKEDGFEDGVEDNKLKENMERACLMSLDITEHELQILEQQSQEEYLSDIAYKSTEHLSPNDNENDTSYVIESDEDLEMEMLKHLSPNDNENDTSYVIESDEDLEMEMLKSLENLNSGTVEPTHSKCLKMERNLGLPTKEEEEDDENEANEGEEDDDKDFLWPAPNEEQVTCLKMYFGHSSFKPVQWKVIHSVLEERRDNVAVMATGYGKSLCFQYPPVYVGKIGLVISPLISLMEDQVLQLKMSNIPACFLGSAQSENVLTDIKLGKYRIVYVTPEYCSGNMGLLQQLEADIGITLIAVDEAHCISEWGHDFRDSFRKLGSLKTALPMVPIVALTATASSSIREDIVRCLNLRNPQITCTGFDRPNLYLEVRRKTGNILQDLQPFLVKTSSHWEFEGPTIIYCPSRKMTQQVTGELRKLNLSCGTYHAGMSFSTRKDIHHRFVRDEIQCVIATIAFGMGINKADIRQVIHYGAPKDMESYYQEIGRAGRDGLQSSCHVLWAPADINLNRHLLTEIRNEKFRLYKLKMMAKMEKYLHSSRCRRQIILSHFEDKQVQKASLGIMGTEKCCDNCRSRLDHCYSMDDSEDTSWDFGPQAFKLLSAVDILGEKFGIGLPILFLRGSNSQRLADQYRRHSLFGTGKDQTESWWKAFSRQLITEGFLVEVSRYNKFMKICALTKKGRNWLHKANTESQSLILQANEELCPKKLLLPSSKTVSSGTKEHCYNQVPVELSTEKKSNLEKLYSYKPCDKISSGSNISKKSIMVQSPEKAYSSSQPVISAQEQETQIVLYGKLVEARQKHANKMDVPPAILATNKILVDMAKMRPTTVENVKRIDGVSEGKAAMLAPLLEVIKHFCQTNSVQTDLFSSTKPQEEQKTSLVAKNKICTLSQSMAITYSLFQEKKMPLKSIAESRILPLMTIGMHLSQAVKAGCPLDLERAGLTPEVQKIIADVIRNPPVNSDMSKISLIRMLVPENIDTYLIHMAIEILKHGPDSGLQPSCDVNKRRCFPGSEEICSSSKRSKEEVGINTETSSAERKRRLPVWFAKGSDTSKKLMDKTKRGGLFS
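Fluorescence dequenching readout, ex 525 nm/em 598 nm, kinetic mode: forked duplex DNA (100 nM final) with adjacent fluorophore and quencher unwound by WRN (20 nM final) with 2 mM ATP. Compound preincubation 15 min, room temperature.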
APE1 inh-1: qHTS Assay for Inhibitors of the Human Apurinic/apyrimidinic Endonuclease 1 (APE1) | recombinant APE1, TAMRA/BHQ-2 abasic DNA cleavage fluorescence | Potency, µM (series often up to 65.8 µM), for the others: top-dose activity change, negative = inhibition, actives largely listed as inhibitors | hit rate 0.35% among 350,000 | DNA repair nuclease/redox regulator APEX1 (Homo sapiens), P27695;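 note: plate controls were vehicle for no effect and reference inhibitor for full effect; nearly all actives have a fitted effect of over 55% in size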
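Compound pre-exposure to 0.75 nM APE1, 15 min at ambient temperature. Reaction initiated with 50 nM TAMRA/BHQ-2 THF substrate, read immediately in kinetic mode, 525 nm excitation, 598 nm emission.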
TRb-SRC2 inh: qHTS for Inhibitors of the Interaction of Thyroid Hormone Receptor and Steroid Receptor Coregulator 2 | Thyroid hormone receptor beta (Homo sapiens), P10828 | TRbeta-SRC2 peptide binding, fluorescence polarization; receptor liganded with 1 µM T3 | Potency, µM (doses to about 106 µM), for inactives: at the top dose activity change, negative = inhibition, actives largely listed as inhibitors | hit rate 0.065% among 280,000;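 note: plate controls were bound peptide for no effect and peptide without receptor for full effect; nearly all actives have a fitted effect of over 50% in size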
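Binding of a 20-amino-acid Texas Red SRC2 peptide (20 nM) to TRb ligand-binding domain (0.6 uM) with agonist T3 at 1 uM was followed by fluorescence polarization after a 5 hr room-temperature incubation.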
BLM inh: qHTS Assay for Inhibitors of Bloom's syndrome helicase (BLM). recombinant BLM DNA unwinding, fluorescence dequenching. AID 2528, 2010. RecQ-like DNA helicase BLM (Homo sapiens), P54132. hit rate 0.2% among 350,000. Potency, µM (titrated, usually from 56.1 µM), without a hit: at the highest dose activity change, negative = inhibition, most hits filed as inhibitors;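 note: plate controls were vehicle for no effect and no enzyme for full effect; nearly all actives have a fitted effect of over 35% in size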
APE1 dye cs: Counterscreen for APE1 Inhibitors: Fluorescent Dye Displacement Assay | AID 2564, 2010 | Potency, µM (titrated, usually from 28.5 µM), without a hit: at the highest dose activity change, negative = inhibition, most hits filed as inhibitors | hit rate 7% among 480 | DNA fluorescent dye displacement counterscreen, fluorescence | shares compounds with APE1 inh-1;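 note: loss of thiazole orange fluorescence as the dye is displaced from duplex DNA; 0% = ThO with dsDNA and no compound and -100% = ThO without dsDNA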
Endo IV inh: Counterscreen for APE1 Inhibitors: qHTS Assay for Inhibitors of Endonuclease IV. shares compounds with APE1 inh-1. E. coli Endo IV, fluorogenic AP-site DNA cleavage. Potency, µM (highest dose often 27.1 µM), inactives show at the highest dose activity change, negative = inhibition, hits mostly inhibitors. hit rate 4% among 560. AID 2565, 2010;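 note: plate controls were uninhibited enzyme wells for no effect and no enzyme buffer wells for full effect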
APE1 inh-2: Confirmation qHTS Assay for Inhibitors of the Human Apurinic/apyrimidinic Endonuclease 1 (APE1); AID 2572, 2010; purified APE1, fluorogenic abasic-site DNA cleavage; Potency, µM (doses to about 57.1 µM), for inactives: at the highest dose activity change, negative = inhibition, most hits filed as inhibitors; shares compounds with APE1 inh-1; hit rate 44% among 750; note: nearly all actives have a fitted effect of over 30% in size
APE1 FP: qHTS FP-Based Assay for Inhibitors of the Human Apurinic/apyrimidinic Endonuclease 1 (APE1) | shares compounds with APE1 inh-1 | APE1 binding to TAMRA-labelled double-stranded DNA, fluorescence polarization displacement | Potency, µM (highest dose often 28.5 µM), inactives show at the top dose activity, negative = inhibition, actives largely listed as inhibitors | hit rate 7% among 480
Numbers without * were called inactive; i = inactive; ? = inconclusive; nt = no result given; [ ] = remark or other dose. Unless noted, calls come from the whole dose curve; as a rule, active = well fitted curve in the direction sought with a large enough effect; inconclusive = small, poorly fitted or top-dose-only effect, or another doubt; inactive = no such curve, though single readings can be large; an effect the other way counts as inactive or inconclusive. Unless noted, % is set by controls: 0 for no effect and ±100 for the full control effect; potency is the fitted concentration of half-maximal effect.

SMILES | RECQ1 inh | TR SRC2 fluor cs | WRN inhibitor | APE1 inh-1 | TRb-SRC2 inh | BLM inh | Endo IV inh | APE1 inh-2 | others
CC(=O)c1cccc(NC(=O)C2C(c3ccccc3)C2(Cl)Cl)c1 (stereo unspecified) | -5% | -2% | 2% | -3% | 1% | -12% | nt | nt
O=C(Oc1ccc2c(c1)OCO2)c1cc2c(s1)CCC2 | ? | ? | ? | ? | -5% | 3% | 2% | 11µM* | APE1 dye cs=-16%;APE1 FP=?
CC[C@H](CC[C@@H](C)[C@H]1CC[C@H]2[C@@H]3CC=C4C[C@@H](O)CC[C@]4(C)[C@H]3CC[C@]12C)C(C)C | nt | nt | nt | 5% | nt | nt | nt | nt
Cc1nc(N=Nc2ccc(C(=O)O)cc2)c(COP(=O)(O)O)c(C=O)c1O | -1% | -6% | nt | ? | -4% | nt | -10%[57.1 µM] | 14µM*
O=C1c2ccccc2C(=O)c2c([N+](=O)[O-])ccc(O)c21 | 4% | 10% | ? | 28µM* | -19% | -9% | -4% | 14µM* | APE1 dye cs=?;APE1 FP=-19%
Cc1ccc(NC(=O)c2cc(NC(=O)c3ccco3)ccc2N2CCOCC2)cc1 | i | 0% | 2% | 10% | -9% | -2% | nt | nt
CCOc1cccc(=O)c2c(C)n(Cc3ccccc3)c(C)c12 | i | -2% | 2% | -6% | -6% | -7% | nt | nt
CCC(c1nnnn1Cc1ccco1)N(Cc1ccccc1OC)Cc1cc2cc(C)ccc2[nH]c1=O (stereo unspecified) | i | 1% | -20% | -1% | -4% | -2% | nt | nt
COc1cc(/C=C2/NC(=O)NC2=O)cc(Br)c1OCc1ccc(C(=O)O)cc1 | -1% | -2% | -14%[57.1 µM] | ? | 8% | -18% | nt | ?
COc1ccc(CCN2CC(C(=O)OCC(=O)N(C)CC(=O)Nc3ccccc3Cl)CC2=O)cc1OC (stereo unspecified) | nt | nt | -5% | nt | nt | nt | nt | nt
O=C(Nc1ccc2nc(-c3ccco3)c(-c3ccco3)nc2c1)NC1CC1 | 10µM* | 35µM*[quencher] | 10µM* | 7.1µM* | 11% | 6.3µM* | 0% | 7.9µM* | APE1 dye cs=?;APE1 FP=?
Cc1ccc(S(=O)(=O)NCCC(=O)NNc2c(F)c(F)cc(F)c2F)cc1 | nt | nt | 3% | 2% | nt | nt | nt | nt
O=C(CSc1ccsc1[N+](=O)[O-])Nc1cccc(F)c1 | ? | -17% | ? | ? | 0% | -21% | 18% | 14µM* | APE1 dye cs=?;APE1 FP=-20%
